Among the data in PubChem BioAssay (Tox21) are Potency and activity, negative = inhibition values, retold here.

SMILES strings stand for the structures. Records with an inconclusive call do not appear. A call without a number means that no potency is given here. Calls of active or inactive are those of the source. Calls come from the whole dose curve; as a rule, active = well fitted inhibition curve with a large enough effect in the signal ratio in the repeat runs (not every such curve was filed as active); inconclusive = weak or mixed curves, or effect the other way; inactive = no such curve, though single readings can be large or run the other way; the % refers to the signal ratio.

Sequence of Estrogen receptor beta (Homo sapiens) (Q92731 whole entry, looked up): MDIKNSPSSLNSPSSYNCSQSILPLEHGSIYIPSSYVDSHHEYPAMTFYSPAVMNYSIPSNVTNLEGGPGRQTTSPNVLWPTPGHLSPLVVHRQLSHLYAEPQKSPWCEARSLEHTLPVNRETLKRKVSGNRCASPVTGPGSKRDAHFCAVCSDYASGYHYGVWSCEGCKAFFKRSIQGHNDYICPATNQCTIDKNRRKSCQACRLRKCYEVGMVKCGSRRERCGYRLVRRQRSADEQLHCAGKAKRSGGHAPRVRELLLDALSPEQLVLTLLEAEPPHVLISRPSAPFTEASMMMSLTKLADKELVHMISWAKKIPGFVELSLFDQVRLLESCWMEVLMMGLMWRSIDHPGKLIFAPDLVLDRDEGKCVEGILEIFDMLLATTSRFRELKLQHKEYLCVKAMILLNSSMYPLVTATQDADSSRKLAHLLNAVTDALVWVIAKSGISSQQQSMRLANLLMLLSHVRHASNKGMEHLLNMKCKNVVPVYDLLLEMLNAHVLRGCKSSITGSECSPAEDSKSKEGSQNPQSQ

The target of this test is Estrogen receptor beta (Homo sapiens) (UniProt Q92731). The test can be described thus: qHTS assay to identify small molecule antagonists of the estrogen receptor beta (ER-beta) signaling pathway (AID 1259378). The note with it: ER-beta-UAS-bla HEK293T, beta-lactamase FRET ratio, 16 h; series mostly up to 92.4 µM. From the text:
National Center for Advancing Translational Sciences [NCATS]
NIH Chemical Genomics Center [NCGC]
U.S. Environmental Protection Agency [EPA]
National Institutes of Environmental Health Sciences [NIEHS]
National Toxicology Program [NTP]
U.S. Food and Drug Administration [FDA]
Estrogen receptor (ER), a nuclear hormone receptor, plays an important role in development, metabolic homeostasis and reproduction. Two subtypes of ER, ER-alpha and ER-beta, have similar expression patterns with some uniqueness in both types. Endocrine disrupting chemicals (EDCs) and their interactions with steroid hormone receptors like ER causes disruption of normal endocrine function. To identify the compounds that inhibit ER signaling, an ER-beta-UAS-bla GripTite cell line (Life Technologies, Madison, WI, USA) containing a beta-lactamase reporter gene under the control of an UAS response element was used to screen Tox21 10K compound library.
Tox21 Assay Protocol Summary:
ER-beta-UAS-bla HEK293T cells were dispensed at 2,000 cells/4 uL of assay medium containing 2% charcoal stripped FBS per well into black wall/clear-bottom 1536-well plates using a Multidrop Combi (ThermoFisher Scientific, Waltham, MA) dispenser. After the assay plates were incubated at a 37C and 5% CO2 for 6 hr, 23 nL of compounds dissolved in DMSO, positive controls or DMSO only was transferred to the assay plate by a Pintool station (Kalypsys, San Diego, CA), followed by addition of 1 uL (1nM as final concentration) of 17-beta-estradiol (E2) in assay medium using a BioRAPTR FRD (Flying Reagent Dispenser, Aurora Discovery, San Diego, CA). The plates were incubated at 37C and 5% CO2 for 16 hr. Then 1 uL of LiveBLAzerTM B/G FRET substrate was added using a Flying Reagent Dispenser, the plates were incubated at room temperature for 2 hours, and fluorescence intensity was measured by an Envision plate reader (PerkinElmer, Shelton, CT).
For orientation: qHTS replaces the single test concentration by a dilution series.
For the molecule `Cc1cc(-c2ccccc2)nnc1NCCN1CCOCC1`, the Potency result was “inactive”.

With `CCCCCC/C=C/C(=O)OC`, the Potency result is “inactive”. As to `CN1CCOC(c2ccccc2)c2ccccc2C1` (stereo not given), the Potency result was “inactive”. With `CSc1cnccn1`, the Potency entry is “inactive”. As for `O=C1c2ccccc2C(=O)c2cc(Cl)ccc21`, the activity, negative = inhibition was 3.18% [at 8.39 µM] (inactive). Consider `COS(=O)(=O)O`, for which the Potency result is “inactive”. Regarding `CN(C)C(C)(C)CO`, the Potency entry is “inactive”. With `CC(C)C1OCCN1CCOC(=O)NCCCCCCNC(=O)OCCN1CCOC1C(C)C` (stereo not given), the Potency result is “inactive”. For `CC(=O)CCc1ccc(OC(C)=O)cc1`, the Potency result was “inactive”. Turning to `COC(=O)/C=C\C(=O)O`, the Potency result is “inactive”. Still for that read-out and setting: as for `CC(C)NC(=O)c1ccc(C=O)cc1`, the entry is “inactive”. In the case of `Cc1ccnc(N)c1`, the Potency result is “inactive”. As for `COC(=O)CCCCC(CCSS/C(CCO)=C(\C)N(C=O)Cc1cnc(C)nc1N)SC(C)=O` (stereo not given), the Potency entry was “inactive”. Regarding `Cc1c(C(=O)c2c[nH]n(C)c2=O)ccc(S(C)(=O)=O)c1C1=NOCC1`, the Potency entry was “inactive”. Consider `N[C@@H](Cc1ccc(O)cc1)C(=O)O`, for which the activity, negative = inhibition is -4.71% [at 8.39 µM] (inactive). As for `O=NN(CCCl)C(=O)NC1CCCCC1`, the Potency entry is “inactive”. Still for that read-out and setting: in the case of `CNCCS(=O)(=O)O` it was “inactive”; in that of `CCO`, “inactive”. With `COc1nc(N)nc2nc[nH]c12`, the Potency result is “inactive”. Consider `CN(C)CC/C=C1/c2ccccc2COc2ccc(CC(=O)O)cc21`, for which the Potency result was “inactive”. As for `CCN1CCCC1CN` (stereo not given), the Potency result was “inactive”. For the molecule `CC(=O)CC(=O)OC(C)(C)C`, the Potency result was “inactive”. Turning to `CC(Oc1cc(Cl)ccc1Cl)C(=O)O` (stereo not given), the Potency entry is “inactive”. Turning to `[O-][n+]1cccc(/C(Cl)=N/OC[C@@H](O)CN2CCCCC2)c1`, the Potency entry was “inactive”. `Cn1c(=O)c2c(ncn2CCO)n(C)c1=O`: the Potency entry is “inactive”. Turning to `CC(=O)O[C@H]1C[C@@H]2CC[C@@]1(C)C2(C)C`, the Potency result is “inactive”. For the molecule `CCCCCCCCCCCCCCCCCCOCCO`, the activity, negative = inhibition is 4.09% [at 19 µM] (inactive). With `CC1(C)[C@H]2CC[C@](C)(C2)[C@H]1O`, the Potency result is “inactive”. In the case of `COc1ccc(CCO)cc1`, the Potency entry was “inactive”. `CCC(=O)c1c(O)cc(O)cc1O`: the Potency entry is “inactive”. In the case of `C=C(C)C1CC=C(C)C(=O)C1` (stereo not given), the Potency entry is “inactive”. On to `CCCC(=O)OC/C=C(\C)CCC=C(C)C`, for which the Potency result is “inactive”. Still for that read-out and setting: as for `C=C(C)[C@@H]1CC=C(C)C(=O)C1`, the entry is “inactive”; as for `O/N=C/C=N/O`, “inactive”; as for `Cc1ncc([N+](=O)[O-])n1CC(C)O` (stereo not given), “inactive”. Turning to `CC(N)CCCC(C)(C)O` (stereo not given), the Potency entry is “inactive”. For `[O]=[Mo](=[O])=[O]`, the activity, negative = inhibition was 0.823% [at 19 µM] (inactive). In the case of `CCCC(=O)Nc1ccc(OCC(O)CNC(C)C)c(C(C)=O)c1` (stereo not given), the Potency result is “inactive”.

Regarding `CC1(C)O[C@H]2CC(=O)OC[C@]23[C@H]2CC[C@@]4(C)[C@H](c5ccoc5)OC(=O)[C@H]5O[C@]54[C@]2(C)C(=O)C[C@@H]13`, the Potency entry is “inactive”.

Regarding `CCOc1cccc(N)c1`, the Potency entry is “inactive”.
